Data reported in PubChem BioAssay (NCATS).
Inconclusive results are not listed. Entries that show only a call come without a potency. The source made the active and inactive calls. Calls come from the whole dose curve; as a rule, active = well fitted inhibition curve with a large enough effect; inconclusive = small, poorly fitted or top-dose-only effect; inactive = flat fitted curve, though single readings scatter.

Each molecule was assayed against Calcium and integrin-binding protein 1 (Homo sapiens) (UniProt Q99828) (assay: Primary qHTS for Identification of Calcium Integrin Binding Protein 1 (CIB1) Competitor (AID 1508620;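 note: GST tagged CIB1 binding a fluorescein labelled alphaIIb integrin peptide tracer; top concentration of the series differs between compounds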)). Conditions: CIB1-GST / FITC-alphaIIb peptide fluorescence polarization; series mostly up to 114 µM.
Sequence of Calcium and integrin-binding protein 1 (Homo sapiens) (Q99828 whole entry, looked up): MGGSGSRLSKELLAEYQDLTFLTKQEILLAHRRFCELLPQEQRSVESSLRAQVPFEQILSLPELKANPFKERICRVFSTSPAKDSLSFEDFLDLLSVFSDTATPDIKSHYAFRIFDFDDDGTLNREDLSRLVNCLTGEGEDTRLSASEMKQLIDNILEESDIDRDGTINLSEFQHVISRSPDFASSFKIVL
How it was run: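 Fluorescence polarization competition: CIB1-GST (1 uM final) preincubated with compound 15 min at room temperature, then FITC-labeled alphaIIb peptide (100 nM final) added for another 15 min. Polarization read at Ex 480/Em 540.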

Q: How did the Potency turn out when `CN(CC(=O)Nc1ccc(N2CCOCC2)cc1)Cc1ccccc1O` was run?
A: inactive

Q: For `O=C(Cc1nnc(-c2nc3ccccc3[nH]2)o1)Nc1cc(C(F)(F)F)ccc1Cl`, which Potency is on record?
A: inactive

Q: Which Potency does the source give for `c1cncc(-c2ccc3ncnc(NCc4ccc5c(c4)OCO5)c3c2)c1` here?
A: inactive

Q: Which Potency does the source give for `O=S(=O)(Nc1nc(-c2ccccc2C(F)(F)F)nc2ccccc12)c1ccc(Br)cc1` here?
A: inactive

Q: For `Cc1cncc(NC(=S)N2CCN(c3cccc(C(F)(F)F)c3)CC2)c1`, which Potency is on record?
A: inactive

Q: Which Potency does the source give for `CCOC(=O)CC(=O)Nc1ncnc2c1C(c1ccccc1)c1c(ccc3ccccc13)O2` (configuration not stated) here?
A: inactive

Q: For `O=C(COC(=O)CNC(=O)c1ccccc1Cl)Nc1cc(C(F)(F)F)ccc1Cl`, which Potency is on record?
A: inactive

Q: Which Potency does the source give for `O=C(O)c1cc(Br)c(O)c2ncccc12` here?
A: inactive

Q: Which Potency does the source give for `COc1ccc(NC(=O)C(OC(=O)CNC(=O)c2ccccc2)c2ccccc2)cc1F` (configuration not stated) here?
A: inactive

Q: For `COc1cc(-c2ccc3ncnc(NCc4ccc(C)o4)c3c2)cc(OC)c1OC`, which Potency is on record?
A: inactive

Q: `Nc1scc2c(C(=O)O)nn(-c3ccccc3)c(=O)c12` was tested. Which Potency did it give?
A: inactive

Q: For `O=c1c2ccccc2nc2sc(Nc3ccc(Sc4ccccc4)cc3)nn12`, which Potency is on record?
A: inactive

Q: `Cc1ccc(CNc2ccc(N3CCN(C(=O)OC(C)(C)C)CC3=O)cc2)cc1` was tested. Which Potency did it give?
A: inactive

Q: How did the Potency turn out when `Cc1cc2c(s1)c1cnn(Cc3cc(C(F)(F)F)ccc3F)c(=O)c1n2C` was run?
A: inactive

Q: `Cc1cc(C)cc(Cn2ncc3c4sc(C)cc4n(C)c3c2=O)c1` was tested. Which Potency did it give?
A: inactive

Q: How did the Potency turn out when `O=C(Nc1ccc(Cl)c(Cl)c1)Nc1nnc(C2CCCCC2)s1` was run?
A: inactive

Q: How did the Potency turn out when `COc1ccc(C2Nc3ccccc3C(=O)N2Cc2ccccc2C(F)(F)F)cc1COc1ccc(NC(C)=O)cc1` (configuration not stated) was run?
A: inactive
